High-throughput results deposited in PubChem BioAssay by Broad Institute.
Compounds with a hit are over-represented: about 1.2% of the library has one in this group of screens.
miR122 inh – miR-122 Renilla sensor signal increase in Huh7, primary screen, miR-122 inhibitor project, cell-based, single point, plate reader. Huh7 miR-122 Renilla luciferase sensor, 48 h; neutral wells = 0, positive control = 100. activation (reporter increase), % at 12.5 µM. actives 0.3% (n = 340,000). AID 602342, 2012;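 active means mean replicate activation score at least 90 and every replicate individually at or above 90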;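 further: higher luciferase means less miR-122 activity so hits act as miR-122 inhibitors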
NSD2 HMT inh – NSD2 histone methyltransferase inhibitors, primary screen, biochemical, AlphaScreen, single concentration, set 2; inhibition, % at 12.5 µM; actives 0.54% (n = 310,000); NSD2 peptide methylation, 120 min; in the data active means inhibition above about 50%
Target sequence (O96028 whole entry, looked up): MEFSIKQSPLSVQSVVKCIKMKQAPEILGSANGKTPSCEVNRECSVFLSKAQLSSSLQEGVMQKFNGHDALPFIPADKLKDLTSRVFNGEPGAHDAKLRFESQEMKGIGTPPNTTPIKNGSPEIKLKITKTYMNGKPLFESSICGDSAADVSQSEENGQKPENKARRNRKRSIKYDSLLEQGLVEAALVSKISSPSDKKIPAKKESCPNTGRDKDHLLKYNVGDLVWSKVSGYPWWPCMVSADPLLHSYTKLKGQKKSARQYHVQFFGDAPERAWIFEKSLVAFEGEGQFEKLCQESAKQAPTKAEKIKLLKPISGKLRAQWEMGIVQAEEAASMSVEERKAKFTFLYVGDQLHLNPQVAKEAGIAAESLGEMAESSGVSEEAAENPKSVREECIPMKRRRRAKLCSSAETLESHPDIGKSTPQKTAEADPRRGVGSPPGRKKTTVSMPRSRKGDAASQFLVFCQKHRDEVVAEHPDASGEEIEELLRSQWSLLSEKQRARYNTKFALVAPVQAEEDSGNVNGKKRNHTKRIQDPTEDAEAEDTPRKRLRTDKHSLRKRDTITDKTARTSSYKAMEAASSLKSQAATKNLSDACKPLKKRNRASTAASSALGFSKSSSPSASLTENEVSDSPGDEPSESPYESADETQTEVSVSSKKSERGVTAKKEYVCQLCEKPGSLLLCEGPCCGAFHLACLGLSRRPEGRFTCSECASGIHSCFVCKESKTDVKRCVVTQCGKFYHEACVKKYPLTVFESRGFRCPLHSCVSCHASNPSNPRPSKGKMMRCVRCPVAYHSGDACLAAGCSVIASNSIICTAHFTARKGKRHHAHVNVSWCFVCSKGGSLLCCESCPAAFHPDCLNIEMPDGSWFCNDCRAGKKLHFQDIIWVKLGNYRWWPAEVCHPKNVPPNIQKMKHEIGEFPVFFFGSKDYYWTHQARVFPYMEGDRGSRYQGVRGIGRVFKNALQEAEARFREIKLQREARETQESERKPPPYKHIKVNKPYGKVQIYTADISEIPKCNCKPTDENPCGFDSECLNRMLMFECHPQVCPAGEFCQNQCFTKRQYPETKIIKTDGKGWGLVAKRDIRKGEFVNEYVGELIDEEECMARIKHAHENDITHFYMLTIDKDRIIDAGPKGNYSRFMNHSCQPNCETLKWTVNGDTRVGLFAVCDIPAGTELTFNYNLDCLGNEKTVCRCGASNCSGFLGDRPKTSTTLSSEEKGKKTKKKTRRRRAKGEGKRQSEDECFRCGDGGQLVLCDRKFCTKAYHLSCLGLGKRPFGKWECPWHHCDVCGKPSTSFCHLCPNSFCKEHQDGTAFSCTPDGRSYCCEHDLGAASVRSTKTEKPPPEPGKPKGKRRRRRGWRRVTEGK
PglD DTNB – C. jejuni PglD acetyltransferase inhibitors, primary screen, biochemical, DTNB colorimetric, single point; inhibition, % at 12.5 µM; actives 0.098% (n = 360,000); purified PglD enzyme, DTNB colorimetric CoA detection; AID 602405, 2012; UDP-N-acetylbacillosamine N-acetyltransferase PglD (Campylobacter jejuni); in the data active means inhibition above about 16%, passing the limit was not always enough
C2C12 statin – suppressors of statin myotoxicity in C2C12 myotubes, primary screen, cell-based, single point, plate reader; C2C12 myotubes + simvastatin, ATP luminescence, 48 h; scaled: DMSO 0, geranylgeraniol control 100; rescue of ATP level, % at 7.49 µM; actives 0.78% (n = 330,000); AID 602340, 2012;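 active means mean ATP rescue above about 67%, or every replicate alone reaching that limit, limit read from the data, passing the limit was not always enough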;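 further: myotubes were challenged with 10 µM simvastatin during compound exposure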
Large screens that a line does not name were inactive; [ ] = remark or other dose.

Cc1ccc(NC(=O)CN2CCN(C(=O)C3CCCO3)CC2)c(C)c1 (configuration not stated)	none
Cc1ccc(S(=O)(=O)/N=C2\C=C(Nc3ccc(O)cc3)C(=O)c3ccccc32)cc1	none
COCCNC(=O)[C@@H]1[C@@H](CO)[C@@H]2Cn3c(ccc(-c4ccccc4)c3=O)[C@H]1N2C	none (no result: NSD2 HMT inh)
O=C(NNC(=O)c1ccncc1)Nc1ccc(N=Nc2ccccc2)cc1	C2C12 statin 100
CCOc1ccc(NC(=O)CN(c2ccc(OC)cc2)S(C)(=O)=O)cc1	C2C12 statin 111
COc1ccc(OC)c(S(=O)(=O)Nc2ccc3oc(C)c(C(C)=O)c3c2)c1	none
Cc1ccc(S(=O)c2ccc([N+](=O)[O-])c3nonc23)cc1 (configuration not stated)	NSD2 HMT inh 66
COc1ccccc1C(=O)N1CCC(C(=O)c2ccc(F)cc2)CC1	C2C12 statin 84 (no result: NSD2 HMT inh)
CCN1CCN(C(c2ccccc2)c2nnnn2Cc2ccccc2)CC1 (configuration not stated)	none
COc1cccc2cc(-c3csc(CCn4nc(C)cc4C)n3)c(=O)oc12	C2C12 statin 89
CCOC(=O)c1ccc(NS(=O)(=O)c2cc(C)ccc2OC)cc1	miR122 inh 373.0
O=C(C[C@H]1CC[C@H]2[C@@H](COC[C@H](O)CN2Cc2ccc(F)cc2)O1)N1CCc2ccccc2C1	none (no result: NSD2 HMT inh)
O=c1c2ccccc2sn1-c1ccc(S(=O)(=O)N2CCCCC2)cc1	none
O=C1ON=C(c2ccccc2)/C1=C/c1ccc(O)c(O)c1	none
CC1=NN(c2ccccc2)C(=O)C1/C=C1\NC(=S)NC1=O (configuration not stated)	NSD2 HMT inh 102
Cc1c(NC(=O)/C(C#N)=C/c2ccccc2)c(=O)n(-c2ccccc2)n1C	none (no result: PglD DTNB, C2C12 statin)
COc1cccc(S(=O)(=O)N[C@@H]2CC[C@H](CC(=O)NCc3ccccc3)O[C@@H]2CO)c1	none (no result: miR122 inh, NSD2 HMT inh)
Cc1ccc(C2/C(=C(/O)c3ccc4c(c3)CC(C)O4)C(=O)C(=O)N2CCCn2ccnc2)cc1 (configuration not stated)	none
O=c1cc2oc3cc(O)c(O)cc3c(-c3ccccc3[N+](=O)[O-])c-2cc1O	NSD2 HMT inh 128
CC1CC(C)CN(C(=O)CSC2=Nc3ccccc3C3=NC(Cc4c[nH]c5ccccc45)C(=O)N23)C1 (configuration not stated)	miR122 inh 212 (no result: NSD2 HMT inh)
C[C@@H]1CN([C@@H](C)CO)C(=O)c2cc(NC(=O)Nc3ccccc3)ccc2O[C@@H]1CN(C)Cc1ccc(C(=O)Nc2ccccc2N)cc1	miR122 inh 169.8[16.7 µM] (no result: NSD2 HMT inh)
COc1ccc2[nH]c(C(=O)N(C)Cc3ccccc3)c(C)c2c1	none
COc1cc(SC)ccc1C(=O)NCCNC(=O)c1nonc1N	none (no result: PglD DTNB)
O=C(CN1C(=O)CSc2ccccc21)Nc1ccccc1C(=O)N1CCOCC1	C2C12 statin 90.2
Cc1ccc(N(Cc2ccco2)C(=O)c2ccc(N3CCCCC3)c([N+](=O)[O-])c2)cc1	miR122 inh 165
N#C/C(=C/c1ccc(O)c(O)c1)c1nc2ccccc2[nH]1	NSD2 HMT inh 67
CC1CCN(C(=O)c2cc(F)c(F)cc2Cl)CC1	C2C12 statin 135
O=S(=O)(N[C@H]1CC[C@H](CCn2cc(C3(O)CCCC3)nn2)O[C@H]1CO)c1ccc(F)cc1	none (no result: miR122 inh, NSD2 HMT inh)
C[C@@H]1CN([C@@H](C)CO)C(=O)Cc2cc(NC(=O)C3CCCCC3)ccc2O[C@H]1CN(C)Cc1ccc(-c2ccccc2)cc1	C2C12 statin 137 (no result: NSD2 HMT inh)
C[C@H]1CN([C@@H](C)CO)S(=O)(=O)c2ccc(C#CC(C)(C)O)cc2O[C@@H]1CN(C)C(=O)C1CC1	none (no result: NSD2 HMT inh, PglD DTNB)
CCCNC(=O)C[C@@H]1CC[C@H]2[C@@H](COc3ccc(NC(=O)c4cccc(C(F)(F)F)c4)cc3C(=O)N2C)O1	none (no result: NSD2 HMT inh)
CCCN1CCN(CCCNC(=O)C2CCCN(c3nc4ccc(OCC)cc4s3)C2)CC1 (configuration not stated)	none
Cc1[nH]c2ccccc2c1C(=O)COC(=O)C1CC(=O)N(Cc2ccccc2)C1 (configuration not stated)	none
CN(C)Cc1ccccc1CNC(=O)c1cccc(S(=O)(=O)Nc2ccc3c(c2)OCO3)c1	miR122 inh 117
CN(C)C1=NC[C@H](Cc2ccccc2)N1CC1CCCCCC1	C2C12 statin 97 (no result: NSD2 HMT inh)
COc1ccc(S(=O)(=O)N(C)C[C@@H]2Oc3ccc(NS(=O)(=O)c4ccc(Cl)cc4)cc3CC(=O)N([C@H](C)CO)C[C@@H]2C)cc1	none (no result: NSD2 HMT inh)
O=S(=O)(NCC1CCN(c2ccc(S(=O)(=O)N3CCOCC3)cc2)CC1)c1ccccc1	none (no result: miR122 inh, NSD2 HMT inh)
Cc1ccc(S(=O)(=O)NNC(=O)c2snnc2C)cc1	C2C12 statin 128.0
N#CCc1ccc(NS(=O)(=O)c2ccc(C3CCCCC3)cc2)cc1	miR122 inh 182 (no result: C2C12 statin)
[O-]/C(=C(\C(=S)NCCN1CCOCC1)[n+]1ccccc1)c1ccc(Cl)s1	none
Cc1cc(/C=N/NC(=O)c2ccc(CN3CCOCC3)cc2)c(C)n1-c1ccccc1	C2C12 statin 116
CSc1nc(Sc2ccc(Cl)cc2)c2ccccc2n1	C2C12 statin 146
C[C@@H]1CN([C@@H](C)CO)C(=O)c2cccc(NC(=O)c3ccncc3)c2O[C@H]1CN(C)C(=O)Nc1ccc(C(F)(F)F)cc1	none (no result: NSD2 HMT inh)
Cc1cccc(-c2noc(Cc3ccc(Cl)cc3)n2)c1	C2C12 statin 121
COC(=O)C[C@H]1CC[C@H]2[C@@H](COC[C@H](O)CN2S(=O)(=O)c2ccccc2C)O1	none (no result: NSD2 HMT inh)
CCCNC(=O)N(C)C[C@@H]1Oc2cc(C3=CCCCC3)ccc2S(=O)(=O)N([C@H](C)CO)C[C@H]1C	none (no result: NSD2 HMT inh)
O=C(CN1CCOCC1)NCCc1ccccc1	none
COCCNC(=O)c1c(CSc2ccccc2)noc1C(=O)NCc1ccccc1	none (no result: NSD2 HMT inh)
CO[C@H]1CN(C)C(=O)c2cc(NS(=O)(=O)c3ccccc3)ccc2OC[C@@H](C)N(Cc2nccs2)C[C@H]1C	none (no result: miR122 inh, NSD2 HMT inh)
COC(=O)c1ccccc1NC1=C/C(=N\S(=O)(=O)c2cccs2)c2ccccc2C1=O	none
Cc1ccc(C)c(/C(O)=C2\C(=O)C(=O)N(CCCn3ccnc3)C2c2ccncc2)c1 (configuration not stated)	C2C12 statin 84
CC(Nc1cccc2ccccc12)C(=O)N/N=C/c1ccc([N+](=O)[O-])cc1 (configuration not stated)	none (no result: C2C12 statin)
O=[N+]([O-])c1ccc(Sc2cc[n+]([O-])c3ccccc23)c([N+](=O)[O-])c1	C2C12 statin 80.1
